Test results from the supplement of paper PMC6522484.
Where a name gives a salt, the structure may show the parent alone. ± gives the standard deviation of the averaged measurements.

Tests used:
[1] = test system: DLD1; assay: cell viability (CellTiter-Glo) relative to plate median (fraction of plate median); higher = more viable cells; conditions: 10 µM, treatment time 24 h
Method in brief: (§1)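 Kinase inhibitor library compounds were added at a final 10 µM for 24 h to colorectal cancer cells in 384-well plates, 24 h after seeding. The cells stably expressed lentiviral TCF/Wnt firefly luciferase reporters. Firefly luciferase and CellTiterGlo luminescence came from parallel plates, and each well was normalised to its plate median (webcellHTS2, additive, untransformed), averaged over two independent replicates.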

[2] = test system: HCT116; assay: as above; conditions: 10 µM; treatment time 24 h; reporter: TCF4/Wnt
Method in brief: as §1

[3] = test system: SW480; assay: as above; conditions: 10 µM; treatment time 24 h; reporter: 7TFP
Method in brief: as §1

[4] = test system: DLD1; assay: TCF/Wnt firefly luciferase reporter signal relative to plate median (fraction of plate median); higher = higher Wnt reporter signal; conditions: 10 µM, treatment time 24 h
Method in brief: as §1

[5] = test system: HCT116; assay: as above; conditions: 10 µM; treatment time 24 h; reporter: TCF4/Wnt
Method in brief: as §1

[6] = test system: SW480; assay: as above; conditions: 10 µM; treatment time 24 h; reporter: 7TFP
Method in brief: as §1

SMILES | cell viability ([1]; reporter: 7TFP) | cell viability ([1]; reporter: TCF4/Wnt) | cell viability [2] | cell viability [3] | TCF/Wnt firefly luciferase reporter signal ([4]; reporter: 7TFP) | TCF/Wnt firefly luciferase reporter signal ([4]; reporter: TCF4/Wnt) | TCF/Wnt firefly luciferase reporter signal [5] | TCF/Wnt firefly luciferase reporter signal [6]
O=c1sn(-c2cccc3ccccc23)c(=O)n1Cc1ccccc1 [Tideglusib] | 1.03 ± 0.081 | 0.9475 ± 0.005 | 1.03 ± 0.067 | 0.946 ± 0.0099 | 1.32 ± 0.035 | 1.17 | 1.285 ± 0.0071 | 1.11 ± 0.064
O=C(c1ccc(/C=C/c2n[nH]c3ccccc23)cc1)N1CCNCC1 | 1.16 ± 0.021 | 1.14 ± 0.071 | 0.944 ± 0.093 | 1.09 ± 0.035 | 1.26 ± 0.6 | 1.46 ± 0.65 | 1.45 ± 0.45 | 1.53 ± 0.2
CNC(=O)c1cc(Oc2ccc(NC(=O)Nc3ccc(Cl)c(C(F)(F)F)c3)cc2)ccn1 [Sorafenib (Nexavar)] | 1.11 ± 0.028 | 1.04 ± 0.098 | 1.135 ± 0.0071 | 1.04 ± 0.021 | 0.959 ± 0.2 | 0.883 ± 0.081 | 1.06 ± 0.078 | 1.19 ± 0.057
CC(C)(C)c1nc(-c2cccc(NS(=O)(=O)c3c(F)cccc3F)c2F)c(-c2ccnc(N)n2)s1 | 1 ± 0.051 | 0.981 ± 0.042 | 1.055 ± 0.0071 | 1.06 ± 0.064 | 1.18 ± 0.071 | 1.05 ± 0.05 | 0.931 ± 0.47 | 1.75 ± 0.014
Cn1cc(-c2ccc3ncc(Cc4ccc5ncccc5c4)n3n2)cn1 | 1.045 ± 0.0071 | 1.06 ± 0.094 | 1.15 ± 0.028 | 0.911 ± 0.032 | 0.931 ± 0.021 | 0.769 ± 0.21 | 0.991 ± 0.61 | 0.587 ± 0.28
Cc1ccc(Nc2nccc(N(C)c3ccc4c(C)n(C)nc4c3)n2)cc1S(N)(=O)=O [Pazopanib HCl] | 1.11 ± 0.23 | 1.03 ± 0.073 | 1.065 ± 0.0071 | 0.846 ± 0.018 | 1.125 ± 0.0071 | 1.06 ± 0.19 | 1.14 ± 0.028 | 0.931 ± 0.087
Cc1ccc(C(=O)Nc2cccc(C(F)(F)F)c2)cc1Nc1nc(-c2cccnc2)nc2c1cnn2C | 1.07 ± 0.035 | 1.06 | 0.912 ± 0.2 | 1.05 ± 0.042 | 1.36 ± 0.085 | 0.925 ± 0.2 | 1.12 ± 0.099 | 0.952 ± 0.48
Cc1ccc(NC(=O)c2ccc(CN3CCN(C)CC3)cc2)cc1Nc1nccc(-c2cccnc2)n1 [Imatinib Mesylate] | 0.9835 ± 0.0064 | 0.907 ± 0.17 | 0.91 ± 0.024 | 0.984 ± 0.066 | 2.07 ± 0.14 | 1.51 ± 0.4 | 1.32 ± 0.47 | 1.73 ± 0.15
COc1cc(Nc2c(C#N)cnc3cc(OCCCN4CCN(C)CC4)c(OC)cc23)c(Cl)cc1Cl [Bosutinib (SKI-606)] | 0.869 ± 0.034 | 0.9025 ± 0.0021 | 0.864 ± 0.016 | 0.995 ± 0.035 | 0.4675 ± 0.0035 | 0.534 ± 0.021 | 0.242 ± 0.22 | 0.648 ± 0.23
COCC(=O)NC/C=C/c1ccc2ncnc(Nc3ccc(Oc4ccc(C)nc4)c(C)c3)c2c1 | 0.964 ± 0.14 | 1.035 ± 0.0071 | 1.06 ± 0.014 | 0.952 ± 0.059 | 1.18 ± 0.064 | 1.19 ± 0.17 | 0.786 ± 0.27 | 0.927 ± 0.43
c1ccc2c(-c3cnn4cc(-c5ccc(N6CCNCC6)cc5)cnc34)ccnc2c1 | 0.666 ± 0.25 | 0.874 ± 0.093 | 0.62 ± 0.14 | 0.8895 ± 0.0064 | 1.02 ± 0.014 | 1.08 ± 0.18 | 0.634 ± 0.3 | 1.35 ± 0.11
Cc1csc(-c2nnc(Nc3ccc(Oc4ncccc4-c4ccnc(N)n4)cc3)c3ccccc23)c1 | 0.943 ± 0.042 | 1.03 ± 0.035 | 1.16 ± 0.071 | 1.03 ± 0.059 | 1.08 ± 0.11 | 0.866 ± 0.13 | 1.75 ± 0.14 | 0.983 ± 0.067
NC(=O)c1ccc(-c2nc(-c3ccccn3)c(-c3ccc4c(c3)OCO4)[nH]2)cc1 | 0.936 ± 0.16 | 0.968 ± 0.014 | 1.09 ± 0.035 | 0.829 ± 0.037 | 0.99 ± 0.043 | 1.2 ± 0.085 | 1.21 ± 0.085 | 0.944 ± 0.15
Cn1cc(C2=C(c3ccc(Cl)cc3Cl)C(=O)NC2=O)c2ccccc21 | 1.05 ± 0.18 | 0.952 ± 0.058 | 1.01 ± 0.088 | 0.993 ± 0.067 | 1.4 ± 0.057 | 1.35 ± 0.43 | 1.56 ± 0.61 | 1.35 ± 0.16
COc1cc2nccc(Oc3ccc(NC(=O)C4(C(=O)Nc5ccc(F)cc5)CC4)cc3)c2cc1OC [XL-184 free base (Cabozantinib)] | 1 ± 0.08 | 1.02 ± 0.05 | 1.095 ± 0.0071 | 0.9465 ± 0.0035 | 1.14 ± 0.14 | 0.846 ± 0.078 | 1.05 ± 0.23 | 1.03 ± 0.1
C[C@@H]1COC(Nc2ccc3ncnc(Nc4ccc(OCc5nccs5)c(Cl)c4)c3c2)=N1 | 0.932 ± 0.12 | 0.973 ± 0.028 | 1.055 ± 0.0071 | 0.988 ± 0.031 | 1.14 ± 0.18 | 1.51 ± 0.45 | 1.52 ± 0.042 | 1.22 ± 0.25
CCN(CC)CCCCNc1ncc2cc(-c3cc(OC)cc(OC)c3)c(NC(=O)NC(C)(C)C)nc2n1 | 0.835 ± 0.052 | 1.01 ± 0.028 | 1.055 ± 0.0071 | 1.1 ± 0.071 | 0.702 ± 0.073 | 0.698 ± 0.073 | 0.781 ± 0.058 | 1.04 ± 0.18
N#CC[C@H](C1CCCC1)n1cc(-c2ncnc3[nH]ccc23)cn1 | 1.115 ± 0.0071 | 1.13 ± 0.057 | 1.09 | 0.9755 ± 0.0021 | 1.05 ± 0.15 | 1.025 ± 0.0071 | 1.13 ± 0.042 | 1.09 ± 0.042
Cc1ccc(C(=O)Nc2ccc(CN3CCN(C)CC3)c(C(F)(F)F)c2)cc1C#Cc1cnc2cccnn12 | 0.835 ± 0.055 | 0.8 ± 0.0099 | 0.631 ± 0.14 | 1.01 ± 0.16 | 0.285 ± 0.064 | 0.466 ± 0.0028 | 0.292 ± 0.12 | 0.668 ± 0.098
CCc1cc2c(cc1N1CCC(N3CCOCC3)CC1)C(C)(C)c1[nH]c3cc(C#N)ccc3c1C2=O | 1.05 ± 0.071 | 0.995 ± 0.064 | 1.18 ± 0.26 | 0.853 ± 0.033 | 1.08 ± 0.078 | 1.05 ± 0.12 | 1.01 ± 0.17 | 0.638 ± 0.31
O=C1NCCc2[nH]c(-c3ccncc3)cc21 | 1.03 ± 0.14 | 1.03 ± 0.054 | 0.665 ± 0.14 | 1.24 ± 0.11 | 0.612 ± 0.054 | 0.44 ± 0.11 | 0.222 ± 0.0085 | 0.829 ± 0.023
CO[C@H]1C[C@@H]2CC[C@@H](C)[C@@](O)(O2)C(=O)C(=O)N2CCCC[C@H]2C(=O)O[C@H]([C@H](C)C[C@@H]2CC[C@@H](OC(=O)C(C)(CO)CO)[C@H](OC)C2)CC(=O)[C@H](C)/C=C(\C)[C@@H](O)[C@@H](OC)C(=O)[C@H](C)C[C@H](C)/C=C/C=C/C=C/1C [Temsirolimus (Torisel)] | 1.135 ± 0.0071 | 1.115 ± 0.0071 | 1.125 ± 0.0071 | 0.934 ± 0.0028 | 1.08 ± 0.085 | 0.995 ± 0.078 | 1.165 ± 0.0071 | 0.951 ± 0.11
